SMILES strings stand for the structures. Records with an inconclusive call do not appear. Calls of active or inactive are those of the source. How the source made its calls: active means hit-call score of the fitted dose curve at least 0.9, where 1 is the maximum; inconclusive means response in the unintended direction; inactive means score below 0.9.

Read-out in this assay: Cytochrome P450 2B6 (Homo sapiens) (UniProt P20813)
Description: CLD_CYP2B6_6hr: CellzDirect (CLD) Gene Expression Assay for xenobiotic metabolism (CYP2B6) at 6 hours (AID 2283677).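 Further: actives raise CYP2B6 transcript above DMSO baseline so AC50 marks an inducer.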 The method, then:
CLD_6hr is a cell-based, multiplexed-readout assay that uses hepatocyte, a human liver primary cell, with measurements taken at 6 hours after chemical dosing in a 96-well plate.CLD_CYP2B6_6hr is one of 16 assay component(s) measured or calculated from the CLD_6hr assay. It is designed to make measurements of mRNA induction, a form of inducible reporter, as detected with chemiluminescence signals by Quantitative Nuclease Protection Assay (qNPA) technology.Data from the assay component CLD_CYP2B6_6hr was analyzed at the endpoint, CLD_CYP2B6_6hr, in the positive analysis fitting direction relative to DMSO as the negative control and baseline of activity. Using a type of inducible reporter, gain-of-signal activity can be used to understand changes in the reporter gene as they relate to the gene CYP2B6. Furthermore, this assay endpoint can be referred to as a primary readout. To generalize the intended target to other relatable targets, this assay endpoint is annotated to the cyp intended target family, where subfamily is xenobiotic metabolism.
Human hepatocyte cultures were treated daily for two consecutive days with fresh dosing solutions containing appropriate concentrations of the 320 ToxCast chemicals (chemical identities were blinded to CellzDirect and other ToxCast collaborators), vehicle control (0.2% DMSO), and positive control inducers as summarized in Table 1. Due to the large number of treatment groups and chemicals examined, the ToxCast chemicals were divided into two groups (spanning two independent cultures of hepatocytes from separate donor preparations (Hu778: ToxCast plates 1 and 2; Hu776: ToxCast plates 3 and 4). Each preparation of human hepatocyte cultures was treated with respective vehicle control, medium only control, set of six positive controls/reference chemicals for the five hepatic receptor pathways, and a subset of eight of the ToxCast chemicals (indoxacarb, pyrithiobac-sodium, norflurazon, cyhalofop-butyl, methomyl, thiram, acetochlor, and propiconazole). These replicate data, coupled with internal replicates designed within the blinded ToxCast chemical library, provided additional data to evaluate interindividual differences between hepatocyte preparations and their potential impact on chemical profiles.Cell morphology and integrity were evaluated using phase-contrast microscopy as an indicator of hepatocyte cell health (Tyson & Green, 1987). Cultures for each treatment group (i.e., media, vehicle [0.2% DMSO], positive control inducers [multiple concentrations], and the ToxCast chemicals [multiple concentrations]) were observed and cell morphology was assessed relative to vehicle control cultures at each harvest time point (0, 6, 24, or 48 h). […] Images were evaluated at the conclusion of the study to assess changes in cell integrity and account for the effects of chemical exposure on uncharacteristic changes in concentration-dependent gene expression profiles. The results from these determinations of apparent cytotoxicity were annotated (yes/no) alongside the corresponding qNPA data for reference.At the conclusion of each treatment period, hepatocyte cultures (96-well) were washed with 1 volume of HBSS, lysed by addition of 25 ul ArrayPlate lysis buffer (HTG, Tucson, AZ), and 70 ul/well of Denaturation Oil, denatured by incubation at 95C for 10 min, and frozen at approximately -70C until analysis by nuclease protection assay (qNPA) (Roberts et al., 2007). For qNPA analysis, cell lysates were thawed at 50C for approximately 30 min, qNPA probes were added, and samples were incubated at 95C for 10 min to begin the detection process by denaturing the target RNA, dissociating the duplexes and secondary structure hybridization. At the conclusion of the hybridization period, S1 nuclease reagent was added to each sample to digest all nonprotected nucleotides at 50C for 60-90 min. […]
Take `O=C(O)CCCOc1ccc(Cl)cc1Cl`: the call was inactive.
In the case of `Cc1[nH]c(=O)n(C(C)(C)C)c(=O)c1Cl`, the result was inactive.
The same measure, in the same setting: the result for `Oc1cc(Cl)ccc1Oc1ccc(Cl)cc1Cl` reads “inactive”; that for `O=C(O)C(F)(F)C(F)(F)C(F)(F)C(F)(F)C(F)(F)C(F)(F)C(F)(F)F`, “inactive”.
With `COP(=S)(OC)Oc1ccc([N+](=O)[O-])cc1`, the AC50 is 0.916 µM (active).
For `COC(=O)c1ccccc1S(=O)(=O)NC(=O)Nc1nc(C)nc(OC)n1`, the outcome was inactive.
For `CCC(C)(NC(=O)c1cc(Cl)c(C)c(Cl)c1)C(=O)CCl` (stereo not given), the AC50 is 3.17 µM (active).
The same measure, in the same setting: the result for `COc1nn(CSP(=S)(OC)OC)c(=O)s1` reads 2.94 µM (active); that for `C[C@H]1[C@H](c2ccc(Cl)cc2)SC(=O)N1C(=O)NC1CCCCC1`, 3.09 µM (active).
Consider `CCOc1nc(NC)nc(NC(=O)NS(=O)(=O)c2ccccc2C(=O)OC)n1`, for which the outcome was inactive.
In the case of `CC(C)OC(=O)Nc1cccc(Cl)c1`, the AC50 was 6.86 µM (active).
The same measure, in the same setting: in the case of `COP(=O)(OC)OC=C(Cl)Cl` it was 1.89 µM (active).
Regarding `O=S(=O)(O)C(F)(F)C(F)(F)C(F)(F)C(F)(F)C(F)(F)C(F)(F)C(F)(F)C(F)(F)F`, the compound was called inactive.
Take `CC(C)(C)C(O)/C(=C\c1ccc(Cl)cc1Cl)n1cncn1` (stereo not given): the AC50 is 0.733 µM (active).
For the compound `CN1CSC(=S)N(C)C1`, the compound was classed as inactive.
For the compound `N#Cc1c(Cl)c(Cl)c(Cl)c(C#N)c1Cl`, the AC50 was 20 µM (active).
Still for that read-out and setting: the result for `CNC(=O)CSP(=S)(OC)OC` reads 3.11 µM (active); that for `CCOCN(C(=O)CCl)c1c(C)cccc1CC`, 1.66 µM (active); that for `Clc1ccccc1-c1nnc(-c2ccccc2Cl)nn1`, 0.0004 µM (active).
As to `O=[N+]([O-])/N=C1\NCCN1Cc1ccc(Cl)nc1`, the call was inactive.
With `CC(C)(C)C(O)C(Oc1ccc(Cl)cc1)n1cncn1` (stereo not given), the AC50 is 0.656 µM (active).
Same read-out and setting: the result for `ClC1C(Cl)C(Cl)C(Cl)C(Cl)C1Cl` (stereo not given) reads 1.43 µM (active).
Take `OCCOc1ccccc1`: the call was inactive.
On to `CC(C)N(C(=O)COc1nnc(C(F)(F)F)s1)c1ccc(F)cc1`, for which the AC50 was 14.7 µM (active).
Same read-out and setting: the result for `CNC(=O)Oc1ccccc1OC(C)C` reads 3.21 µM (active).
In the case of `CC[C@H](C)[C@H]1O[C@]2(C=C[C@@H]1C)C[C@@H]1C[C@@H](C/C=C(\C)[C@@H](O[C@H]3C[C@H](OC)[C@@H](O[C@H]4C[C@H](OC)[C@@H](O)[C@H](C)O4)[C@H](C)O3)[C@@H](C)/C=C/C=C3\CO[C@@H]4[C@H](O)C(C)=C[C@@H](C(=O)O1)[C@]34O)O2` (tested in a mixture with another compound), the compound was called inactive.
`COP(=S)(OC)Oc1ccc(SC)c(C)c1`: the AC50 was 4.74 µM (active).
Take `O=S1OCC2C(CO1)C1(Cl)C(Cl)=C(Cl)C2(Cl)C1(Cl)Cl` (stereo not given): the AC50 is 1.24 µM (active).
Turning to `CNC(=O)Oc1cccc(N=CN(C)C)c1`, the compound was called inactive.
Still for that read-out and setting: the result for `COc1cc(OC)nc(NC(=O)NS(=O)(=O)c2cc(NC=O)ccc2C(=O)N(C)C)n1` reads “inactive”; that for `Cc1cc(C)nc(NC(=O)NS(=O)(=O)c2ccccc2C(=O)OC2COC2)n1`, “inactive”.
Consider `CCCN(CCOc1c(Cl)cc(Cl)cc1Cl)C(=O)n1ccnc1`, for which the AC50 is 0.702 µM (active).
Same read-out and setting: the result for `CCN(CC)C(=O)SCc1ccc(Cl)cc1` reads 1.84 µM (active).
For the compound `CNC(=O)/C=C(\C)OP(=O)(OC)OC`, the compound was called inactive.
Turning to `CCc1ccc(C(=O)NN(C(=O)c2cc(C)cc(C)c2)C(C)(C)C)cc1`, the concentration at half-maximal activity (AC50) was 2.09 µM (active).
Still for that read-out and setting: the result for `C#CCN1C(=O)COc2cc(F)c(N3C(=O)C4=C(CCCC4)C3=O)cc21` reads 0.301 µM (active).
In the case of `COC(=O)c1ccccc1S(=O)(=O)NC(=O)N(C)c1nc(C)nc(OC)n1`, the compound was classed as inactive.
For `CCOC1Oc2ccc(OS(C)(=O)=O)cc2C1(C)C` (stereo not given), the AC50 was 2.55 µM (active).
On to `CCCN(CCC)c1c([N+](=O)[O-])cc(C(F)(F)F)cc1[N+](=O)[O-]`, for which the AC50 is 1.27 µM (active).
Same read-out and setting: in the case of `CCS(=O)(=O)c1cccnc1S(=O)(=O)NC(=O)Nc1nc(OC)cc(OC)n1` it was 11.3 µM (active).

Values taken from PubChem BioAssay (EPA / NIEHS).
